Measurements published in PubChem BioAssay AID488969 (Vanderbilt High Throughput Screening Facility, 2010).
In all, about 110,000 compounds were measured (“z-score”: median about -0.1, highest 2% from about 2 on). Shown is part of a subset that was picked to be rich in the highest values. Active and inactive are the calls of the source.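 The calls were made as follows: active = z-score in the third read window above 3 or below -3; inactive = the rest.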

target: Metabotropic glutamate receptor 8 (Rattus norvegicus) (UniProt P70579); test: rat mGluR8 modulators via GIRK flux, primary screen, cell-based, thallium flux, HTS (AID 488969); conditions: HEK293 rat mGluR8, GIRK (G protein-gated inwardly rectifying potassium channel) thallium flux, FluoZin2; at 10 µM; stronger effect = higher value; submaximal glutamate (EC20) added with thallium
Sequence (P70579 whole entry, looked up): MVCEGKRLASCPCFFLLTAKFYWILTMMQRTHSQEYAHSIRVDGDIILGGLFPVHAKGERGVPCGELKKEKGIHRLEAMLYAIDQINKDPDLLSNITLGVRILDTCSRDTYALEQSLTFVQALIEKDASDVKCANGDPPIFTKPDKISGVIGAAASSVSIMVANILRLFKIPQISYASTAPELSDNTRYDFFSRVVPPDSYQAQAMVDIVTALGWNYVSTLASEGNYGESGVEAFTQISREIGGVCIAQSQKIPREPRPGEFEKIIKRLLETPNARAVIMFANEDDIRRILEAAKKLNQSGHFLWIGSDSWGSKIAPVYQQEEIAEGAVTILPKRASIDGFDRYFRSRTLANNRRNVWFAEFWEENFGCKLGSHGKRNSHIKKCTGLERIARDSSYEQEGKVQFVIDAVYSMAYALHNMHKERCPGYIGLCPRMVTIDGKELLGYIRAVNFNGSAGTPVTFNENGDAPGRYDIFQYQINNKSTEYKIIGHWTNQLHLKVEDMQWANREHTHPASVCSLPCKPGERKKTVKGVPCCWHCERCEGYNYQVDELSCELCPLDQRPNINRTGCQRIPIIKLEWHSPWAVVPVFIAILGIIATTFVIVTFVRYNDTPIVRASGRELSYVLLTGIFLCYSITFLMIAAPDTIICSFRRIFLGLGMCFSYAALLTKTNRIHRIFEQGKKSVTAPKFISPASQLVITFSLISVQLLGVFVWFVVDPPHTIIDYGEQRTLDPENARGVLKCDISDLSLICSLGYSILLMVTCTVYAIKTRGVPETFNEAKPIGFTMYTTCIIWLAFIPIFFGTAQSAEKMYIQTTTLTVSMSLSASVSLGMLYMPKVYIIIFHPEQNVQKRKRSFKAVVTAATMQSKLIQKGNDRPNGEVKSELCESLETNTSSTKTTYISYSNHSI

Row | SMILES | z-score
1 | O=C(c1ccco1)N1CCN(S(=O)(=O)c2ccc3[nH]c(=O)oc3c2)CC1 | 0.249
2 | CCSc1nnc(NC(=O)c2cc(C)nc3ccccc23)s1 | 0.31
3 | CN1CCN(c2ccccc2NC(=O)COc2ccccc2)CC1 | -0.109
4 | S=C(NCc1ccco1)Nc1cc(Cl)c(Cl)cc1Cl | 0.256
5 | COn1c2c(c3c4no[n+]([O-])c4ccc31)CCCC2 | -0.414
6 | COc1ccc(-c2csc(Nc3ccc(S(N)(=O)=O)cc3)n2)cc1 | -0.213
7 | Cc1cc(C)cc(NS(=O)(=O)c2ccc3[nH]c(=O)[nH]c3c2)c1 | 0.711
8 | CCC(C)NC(=O)CN1C(=O)CC(C)(C)S(=O)(=O)c2ccccc21 (stereo unspecified) | 4.26 (active)
9 | CC1(C)CNC(=O)C=C(c2ccccc2)C1 | -0.176
10 | CN1CCOCCOCCN(C)C(=O)N2CCOCCOCCN(CCOCC2)C1=O | 1.25
11 | Cc1cccc(Sc2ccc([N+](=O)[O-])cc2[N+](=O)[O-])n1 | -0.278
12 | CCn1c(O)c(N=NC(=O)CNC(=O)c2ccco2)c2ccccc21 | -0.152
13 | Cc1ccccc1NC(=O)C1C2CCCC1C2c1ccccc1 (stereo unspecified) | 0.216
14 | Cc1cccc(NC(=O)CN(C)S(=O)(=O)c2cnc[nH]2)c1 | 1.6
15 | O=C1C2C(c3ccccc3)C=CC(c3ccccc3)C2C(=O)N1CCCO (stereo unspecified) | -0.894
16 | Cc1cc(C)cc(N(CC(=O)O)S(=O)(=O)c2c(C)noc2C)c1 | -0.132

Row | SMILES | z-score
17 | CCNC(=O)NC(=O)COC(=O)CCCSc1nc2ccccc2[nH]1 | 3.23 (active)
18 | COC(=O)c1ccc(-n2c(C)cc(C(=O)CSc3ccc(NC(C)=O)cc3)c2C)cc1 | 3.5 (active)
19 | CC(=O)Nc1cccc2c1C(=O)NC2=O | 0.274
20 | CCCCn1c(-c2csc(CC)c2)n[nH]c1=S | 2.15
21 | O=C(COC(=O)Cn1cnc2ccccc2c1=O)Nc1ccc(Cl)c(C(F)(F)F)c1 | -0.01
22 | O=C(Nc1ccc2oc(-c3ccccc3)nc2c1)C1CCCO1 (stereo unspecified) | -0.123
23 | COc1ccccc1/C=C/C(=O)NC(=S)Nc1ccc(S(=O)(=O)N(C)c2ccccc2)cc1 | 0.119
24 | Cc1ccc(C(=O)Nc2nc(=O)n(C(=O)C3CC3)s2)cc1 | -0.185
25 | O=C(N/N=C/c1c(Cl)cccc1Cl)c1cccc(F)c1 | 3.05 (active)
26 | C=CCn1cc([N+](=O)[O-])nc1C | -0.339
27 | O=C(Nc1ccc(Cc2ccncc2)cc1)C1CCC(N2C(=O)C3C4C=CC(C5CC45)C3C2=O)CC1 (stereo unspecified) | -0.424
28 | O=C(Nc1nnc(-c2cccs2)o1)c1cccc(C(F)(F)F)c1 | 14.1 (active)
29 | COc1ccc(N2C(=O)C3C4C=CC(CC4)C3C2=O)c([N+](=O)[O-])c1 (stereo unspecified) | -0.215
30 | CCNCCOC(c1ccccc1)c1ccccc1 | 0.455
31 | Cc1ccc(F)c(NC(=O)C2CCCCC2C(=O)O)c1 (stereo unspecified) | 1.59
